An excerpt weighted towards active compounds, which were near 4.1% of everything screened.
TRPM1 prom inh = inhibitors of MITF-dependent TRPM1 promoter reporter, primary screen, cell-based, SK-MEL-5, single point, luciferase | SK-MEL-5 TRPM1 promoter luciferase, 24 h | inhibition, % at 12.5 µM | 330,000 compounds, 0.83% hits | AID 488899, 2010;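 active means mean inhibition across replicates of 60% or more, whatever share of single replicates reaches that level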
EBV LMP1 NFkB = EBV LMP1-driven NF-kappaB luciferase reporter inhibitors, primary screen, cell-based, luminescence, single point. inhibition, % at 12.5 µM. LMP1-induced NF-kappaB luciferase reporter cells. AID 504558, 2011. 350,000 compounds, 0.69% hits; in the data active means inhibition above about 41%;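 further: 0% = neutral control wells and 100% = reference inhibitor control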
Shn3 3UTR inh = reduction of Shn3 3'UTR firefly luciferase signal, primary screen, Schnurri-3 inhibitor project, cell-based, Clone20 osteoblasts, set 2. 360,000 compounds, 0.52% hits. inhibition, % at 12.5 µM. AID 588674, 2011. Clone20 osteoblast Shn3 3'UTR firefly luciferase, 24 h;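 active means mean inhibition of at least 75% with every replicate also reaching 75%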;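 further: 0% = median of neutral control wells and 100% = pilot-screen positive control compound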
TWEAK-Fn14 inh = inhibitors of TWEAK-Fn14 signaling, primary screen, luciferase reporter cells, uHTS | TWEAK-stimulated Fn14 reporter cells, luciferase luminescence, 8 h | 360,000 compounds, 2% hits | inhibition, % at 10 µM; in the data active means inhibition above about 50%
TROY signal inh = inhibitors of TROY-driven NF-kB signaling, primary screen, Q293 LMP1-TROYcd cells, NF-kB luciferase, uHTS; Q293 LMP1-TROYcd NF-kB luciferase reporter, 4 h; inhibition, % at 10 µM; 360,000 compounds, 0.98% hits; AID 1347056, 2019;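 active means compounds whose plate-normalised and pattern-corrected inhibition of the luciferase reporter signal at the single screening dose is 50% or more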
Peg3 prom inh-1 = Peg3 promoter-driven luciferase inhibitors, primary screen, cell-based, HeLa, luciferase luminescence | HeLa PEG-Prom luciferase reporter, overnight | inhibition, % at 20 µM | 360,000 compounds, 1.7% hits | AID 588405, 2011;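 active means inhibition of at least 50% at 20 µM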
Peg3 prom inh-2 = Peg3 promoter reporter inhibitors, retest, confirmation, cell-based, HeLa, luciferase reporter, single concentration | HeLa PEG-Prom luciferase reporter, luminescence, overnight | inhibition, % at 20 µM | shares compounds with Peg3 prom inh-1 | 1,300 compounds, 84% hits;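 active means at 20 µM dose, 40% or more inhibition averaged across four replicates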
The depositor's hits bear a star; ? = inconclusive; . = no result shown.

SMILES	TRPM1 prom inh	EBV LMP1 NFkB	Shn3 3UTR inh	TWEAK-Fn14 inh	TROY signal inh	Peg3 prom inh-1	Peg3 prom inh-2
O=C(NCc1ccc(-n2cccc2)cc1)c1cccc(F)c1	6	-9	13	-21	0	-15	.
O=C(Cc1ccccc1)NNC(=O)c1cnccn1	-16	-3	-47	-1	6	5	.
CCn1cc(C(=O)NCCC(C)C)c(=O)c2cc(F)c(N3CCN(C(=O)c4ccco4)CC3)cc21	17	14	-7	33	21	64*	49*
CCOc1ccc(/C=N/NC(=O)c2nnn(-c3nonc3N)c2COc2ccc(F)cc2)cc1	-3	7	17	-11	6	54*	25
O=C1COc2ccc(C(=O)CSc3nc4ccccc4c(=O)n3-c3ccc(Cl)c(Cl)c3)cc2N1	35	-22	4	-33	1	76*	33
Cc1cc(-c2csc(NC(=O)c3ccc(S(=O)(=O)N(C)C)cc3)n2)c(C)n1-c1ccccc1	21	15	-3	17	-10	37	.
Cc1ccc(-n2[nH]c(=O)c(-c3ccccn3)c2C)cc1	83*	66*	79	101*	81*	73*	59*
CCOC(=O)c1c(-c2ccccc2)csc1NC(=O)/C(C#N)=C/c1ccc(O)c(OC)c1	4	0	7	47	6	6	.
CCN(CC)CCN1CCN(c2cncc(-c3ccc4ccccc4c3)n2)CC1	.	.	-23	-28	-12	71*	90*
COc1ccc(S(=O)(=O)N2CCN(C)CC2)cc1NC(=O)c1ccccc1F	13	-5	4	-5	8	18	.
CCOc1ccc2nc(NC(=O)c3cccc(-c4cc5ccccc5oc4=O)c3)sc2c1	37	-2	12	-79	-3	89*	-9
NC(N)=N/N=C/c1ccc(Cl)cc1Cl	13	8	15	7	2	69*	83*
COc1ccccc1CCNC(=O)C1CCN(c2nnc(C)c3c(C)n(-c4ccc(C)cc4)nc23)CC1	77*	-9	32	-21	-3	89*	78*
Cc1ccc(NC(=O)c2ccc(CSc3nccc(C)n3)cc2)cc1	-17	6	2	3	-13	-42	.
O=C(c1ccc(Cl)cc1)N1CCN(c2ccc([N+](=O)[O-])c(NCc3cccnc3)c2)CC1	9	6	19	2	25	55*	49*
Cc1ccc(C(=O)n2c(N)nc3ccccc32)cc1	67*	65*	62	99*	73*	80*	28
CCCCNC(=O)C(C)N(CCN(C)C)C(=O)CCCN1C(=O)NC(c2ccc([N+](=O)[O-])cc2)C(C(=O)OCc2ccccc2)=C1C (configuration not stated)	18	4	-5	-47	5	57*	31
Cc1oc(-c2ccc3c(c2)OCCO3)cc1C(=O)O	52	10	-3	106*	84*	96*	89*
Cc1cc(=O)c(C(=O)O)nn1-c1ccccc1	5	3	9	4	-14	-4	.
CCN1CCN(c2ncnc3sc4c(c23)CCC(C)C4)CC1 (configuration not stated)	9	4	-23	3	-15	18	.
Nc1cccc2nc3ccccc3cc12	85*	-14	-59	-32	-62	95*	99*
O=C(N/N=C/c1ccc(Cl)c([N+](=O)[O-])c1)c1cc(-c2ccc3c4c(cccc24)CC3)n[nH]1	57	35	10	64*	6	111*	55*
CCOC(=O)c1cnc2c(cnn2C)c1NCCCN(C)C	-1	-3	2	-15	-4	62*	56*
COc1ccc(C(CC(=O)O)N2Cc3ccccc3C2=O)cc1OC (configuration not stated)	-3	12	-6	-2	8	2	.
COc1cc(NC(=O)c2cccc(F)c2)cc(OC)c1OC	6	-6	-16	-8	-19	-5	.
SMILES	TRPM1 prom inh	EBV LMP1 NFkB	Shn3 3UTR inh	TWEAK-Fn14 inh	TROY signal inh	Peg3 prom inh-1	Peg3 prom inh-2
COc1ccc(CNC(=O)Nc2nc(C(N)Cc3ccc(F)cc3)cs2)cc1 (configuration not stated)	.	.	68	12	8	96*	98*
Cc1cc2c(=O)oc(-c3ccc(Br)cc3)nc2s1	1	-21	-19	39	-43	-111	.
CC(=O)N1C[C@H]2CON(C)[C@H]2C[C@H]1c1ccc(-c2cccnc2)cc1	.	-4	-20	-1	-21	-3	.
CCCC(=O)NC(c1ccc(OC)cc1)c1ccc2cccnc2c1O (configuration not stated)	73*	70*	92*	14	5	55*	71*
COc1ccccc1N1CCN(C(=O)c2cc3c(=O)n4cccc(C)c4nc3s2)CC1	-4	-9	13	-22	-10	6	.
COc1ccccc1CCN1CCCC(CN(C)C(=O)c2ccoc2)C1 (configuration not stated)	2	-3	8	-10	-2	-5	.
Oc1ccccc1N1CCN(C(=S)Nc2ccc(SC(F)F)cc2)CC1	-17	-13	9	41	15	11	.
O=C(NCCc1ccccc1)c1ccc2c(c1)OCCCO2	92*	85*	?	101*	84*	108*	94*
Cc1cccnc1NC(=O)c1ccc([N+](=O)[O-])o1	17	-1	8	-6	-13	-10	.
COc1ccc(N(C)S(=O)(=O)c2cccc(C(=O)NC3CCCC3)c2)cc1	6	8	32	15	10	15	.
Cc1cc(C)cc(NS(=O)(=O)c2ccc3c(c2)c(=O)n(C)c(=O)n3C)c1	60	25	?	26	14	54*	70*
C/C(=N\NC(=O)c1nnn(-c2nonc2N)c1CN(C)c1ccccc1)c1ccccc1O	12	22	37	-8	5	51*	71*
O=C(/C=C/c1ccccc1Cl)c1ccc(O)cc1	-12	3	-9	44	4	-71	.

Screening data: PubChem BioAssay, several laboratories
